The values that follow come from PubChem BioAssay (EPA / NIEHS).

Records with an inconclusive call do not appear. The source holds several records for some structures; these can differ, active in one and inactive in another. Activity calls are given as the source filed them. Rule for the calls, unless noted: active = hit-call score of the fitted dose curve at least 0.9, where 1 is the maximum; inconclusive = response in the unintended direction; inactive = score below 0.9.

Read-out in experiment [1]: X-box binding protein 1 (XBP1), XBP1 (gene 7494)
In words: LTEA_HepaRG_XBP1: Life Technologies and Expression Analysis (LTEA) Assay for X-box binding protein 1 (XBP1) using HepaRG (AID 2283540; active = hit-call score of the fitted dose curve at least 0.9, where 1 is the maximum; inactive = score below 0.9). As to conditions: mRNA level, 48 h; actives raise or lower the signal. The essentials: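 HepaRG, 48 h exposure, 8-pt half-log CRC top 100 uM, 0.5% DMSO vehicle, duplicates. Readout: TaqMan qRT-PCR of XBP1 mRNA, housekeeping-normalised (ACTB/GAPDH/POLR2A); bidirectional fit vs DMSO baseline.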

Experiment [2] in a line: LTEA_HepaRG_LDH_cytotoxicity: Cytotoxicity Assessment in the Life Technologies and Expression Analysis (LTEA) Assay (AID 2283563).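 For AC50: LDH activity released into spent culture medium as a marker of cell death.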 The method in brief: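 HepaRG (human liver line), 48 h exposure, 8-pt half-log series from 100 uM, 0.5% DMSO vehicle, duplicates. Read-out: LDH in spent medium. Positive-direction fit vs DMSO baseline.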
A short description of experiment [3]: TOX21_p53_BLA_p2_viability: Viability Assessment in the Tox21 HCT-116 p53 Agonism Beta-lactamase Assay, Phase 2 (AID 2283591).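 Note: actives lower the ATP signal meaning cytotoxicity.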 The method in brief: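 HCT116 p53-bla cells, 4000/well, dosed after 5 h plating (217-fold dilution of DMSO stocks) and incubated 16 h at 37C. Viability taken as cellular ATP by CellTiter-Glo luminescence after 30 min RT; signal loss marks cytotoxicity.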

The target in experiment [4] is Cellular tumor antigen p53 (Homo sapiens) (UniProt P04637). Description: TOX21_p53_BLA_p2_ratio: Tox21 HCT-116 p53 Agonism Beta-lactamase Assay, Ratio, Phase 2 (AID 2283592). The essentials: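 Readout: blue/green (460/530 nm) FRET emission ratio after 2 h CCF4-AM loading at room temperature, excitation 405 nm. HCT116 p53 bla cells, 16 h compound exposure at 37C, 5% CO2; agonist direction fitted against DMSO baseline.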
Sequence of Cellular tumor antigen p53 (Homo sapiens) (P04637 whole entry, looked up): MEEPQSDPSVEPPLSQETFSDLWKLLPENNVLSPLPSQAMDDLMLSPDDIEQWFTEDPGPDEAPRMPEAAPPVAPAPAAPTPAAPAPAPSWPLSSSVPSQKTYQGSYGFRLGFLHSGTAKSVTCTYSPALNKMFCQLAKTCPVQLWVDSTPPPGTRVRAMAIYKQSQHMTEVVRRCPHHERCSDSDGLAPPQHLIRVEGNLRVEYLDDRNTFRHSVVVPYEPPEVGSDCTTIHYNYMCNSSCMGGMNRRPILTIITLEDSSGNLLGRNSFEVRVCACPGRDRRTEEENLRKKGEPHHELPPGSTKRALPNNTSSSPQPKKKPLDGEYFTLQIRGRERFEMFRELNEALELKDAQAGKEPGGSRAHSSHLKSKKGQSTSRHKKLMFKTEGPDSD

The nature of experiment [5]: TOX21_p53_BLA_p3_viability: Viability Assessment in the Tox21 HCT-116 p53 Agonism Beta-lactamase Assay, Phase 3 (AID 2283593).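 Note: cells exposed to compound for 16 h before reading.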 The essentials:
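HCT116 cells, 4000/well, dosed 5 h after plating by pin transfer (217-fold dilution from DMSO stock) and incubated 16 h at 37C, 5% CO2. Viability read as ATP luminescence with CellTiter-Glo after 30 min at room temperature.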

Experiment [6] has as its target Cellular tumor antigen p53 (Homo sapiens) (UniProt P04637). In words: TOX21_p53_BLA_p3_ratio: Tox21 HCT-116 p53 Agonism Beta-lactamase Assay, Ratio, Phase 3 (AID 2283596). The essentials:
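Cells were seeded at 4000/well, rested 5 h at 37C, then dosed with DMSO compound solutions (217-fold dilution) for 16 h. CCF4-AM substrate was loaded for 2 h at room temperature, and the 460/530 nm emission ratio was fitted for gain of signal versus DMSO.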

A short description of experiment [7]: TOX21_p53_BLA_p4_viability: Viability Assessment in the Tox21 HCT-116 p53 Agonism Beta-lactamase Assay, Phase 4 (AID 2283597).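 Note: hits lower the luminescence signal meaning cytotoxicity.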 The method in brief: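 ATP content by CellTiter-Glo luminescence, 30 min RT, read after the beta-lactamase ratio step. Cells: HCT116, 4000/well, compound added after 5 h, exposure 16 h at 37C. Signal loss = reduced viability.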
Experiment [8] has as its target Cellular tumor antigen p53 (Homo sapiens) (UniProt P04637). Description: TOX21_p53_BLA_p5_ratio: Tox21 HCT-116 p53 Agonism Beta-lactamase Assay, Ratio, Phase 5 (AID 2283599). The essentials: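 HCT-116 p53-bla cells (4000/well) plated 5 h, dosed with compound (217-fold DMSO dilution) for 16 h at 37 C; CCF4-AM substrate 2 h at room temperature. Activity is the 460/530 nm emission ratio (405 nm excitation), fitted in gain-of-signal direction versus DMSO.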

Experiment [9] has the same target. Description: TOX21_p53_BLA_p4_ratio: Tox21 HCT-116 p53 Agonism Beta-lactamase Assay, Ratio, Phase 4 (AID 2283601). The essentials:
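HCT-116 p53 beta-lactamase reporter cells (4000/well) preincubated 5 h, then compound (217-fold dilution of DMSO stock) for 16 h at 37C. CCF4-AM substrate added 2 h at room temperature; 460/530 nm emission ratio fitted upward versus DMSO.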

Experiment [10] in a line: Tanguay_ZF_120hpf_MORT_legacy: (Legacy) Oregon State University Tanguay Lab 120 Hour Post-fertilization zebrafish Assay for Mortality (AID 2283633). The method in brief:
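Brightfield scoring of embryo death (binary) at 24 and 120 hpf; static exposure 6–120 hpf, 28C, sealed and foil-covered. Pronase-dechorionated 5D wild-type larvae, single embryo per well. DMSO 0.64% v/v; trimethyltin chloride 5uM positive control.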

Experiment [11] can be described thus: Tanguay_ZF_120hpf_SNOU_legacy: (Legacy) Oregon State University Tanguay Lab 120 Hour Post-fertilization zebrafish Assay for Snout Malformation (AID 2283637). The essentials: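 Binary brightfield scoring of snout malformation at 120 hpf. Dechorionated 5D wild-type embryos, one per well, static exposure from 6 hpf at 28C, sealed and dark; final DMSO 0.64% (vol/vol), DMSO as baseline; 5uM trimethyltin chloride positive control.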

Experiment [12] is described as follows: Tanguay_ZF_120hpf_JAW_legacy: (Legacy) Oregon State University Tanguay Lab 120 Hour Post-fertilization zebrafish Assay for Jaw Malformation (AID 2283638).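 For AC50: active means more embryos with jaw malformation than DMSO controls.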 The method in brief: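 Binary jaw-malformation calls at 120 hpf by brightfield imaging; DMSO (0.64% v/v) = baseline. Embryos: 5D wild-type, pronase-dechorionated, one per well from 6 hpf, static exposure, 28C, sealed, dark.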

Experiment [13] can be described thus: Tanguay_ZF_120hpf_OTIC_legacy: (Legacy) Oregon State University Tanguay Lab 120 Hour Post-fertilization zebrafish Assay for Otic Vesicle Malformation (AID 2283639). The essentials:
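Wild-type zebrafish larvae, whole-embryo exposure from early stage to 120 hpf at 28C. Binary brightfield scoring of otic vesicle morphology, fitted in the positive direction against the DMSO baseline.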

A short description of experiment [14]: Tanguay_ZF_120hpf_PE_legacy: (Legacy) Oregon State University Tanguay Lab 120 Hour Post-fertilization zebrafish Assay for Pericardial Edema (AID 2283640).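 For AC50: potency for increased incidence of pericardial edema versus DMSO baseline.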 The method in brief: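 Static waterborne exposure, 5D wild-type embryos, 28C, to 120 hpf; final DMSO 0.64% (vol/vol). Binary PE call at 120 hpf by brightfield; fitted upward vs DMSO baseline. 5uM trimethyltin chloride as positive control.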

Experiment [15] can be described thus: Tanguay_ZF_120hpf_BRAI_legacy: (Legacy) Oregon State University Tanguay Lab 120 Hour Post-fertilization zebrafish Assay for Brain Malformation (AID 2283641). The method in brief:
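Read-out: binary brain morphology call at 120 hpf (brightfield), fitted in gain-of-signal direction vs DMSO. Wild-type Tropical 5D embryos, static exposure, 28C, 0.64% DMSO final; 5uM trimethyltin chloride as positive control.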

The nature of experiment [16]: TOX21_p53_BLA_p5_viability: Viability Assessment in the Tox21 HCT-116 p53 Agonism Beta-lactamase Assay, Phase 5 (AID 2283600). The essentials: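 ATP luminescence (CellTiter-Glo, 30 min, RT) served as the viability read-out, with loss of signal indicating cytotoxicity. Compounds in DMSO were pinned at a 217-fold dilution onto 4000 cells/well and incubated 16 h, 37C.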

The nature of experiment [17]: Tanguay_ZF_120hpf_YSE_legacy: (Legacy) Oregon State University Tanguay Lab 120 Hour Post-fertilization zebrafish Assay for Yolk Sac Edema (AID 2283634).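 For AC50: actives raise the incidence of yolk sac edema above the DMSO baseline.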 The method in brief: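 Binary brightfield scoring of yolk sac edema at 120 hpf; DMSO baseline, gain-of-signal fitting. Dechorionated 5D larvae, one per well, static exposure 6–120 hpf, 28C, 0.64% DMSO. Dead embryos not scored.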

Experiment [18] is described as follows: Tanguay_ZF_120hpf_AXIS_legacy: (Legacy) Oregon State University Tanguay Lab 120 Hour Post-fertilization zebrafish Assay for Body Axis Malformation (AID 2283635).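 For AC50: potency for an increased fraction of larvae scored with body axis malformation.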 The method in brief:
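Embryos: 5D wild-type, pronase-dechorionated 4 hpf; static exposure 6–120 hpf, 28C, sealed, dark, 1 embryo/well, 0.64% DMSO. 120 hpf axis malformation scored present/absent; dead embryos excluded. Analysed as gain of signal vs DMSO.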

Experiment [19] can be described thus: Tanguay_ZF_120hpf_EYE_legacy: (Legacy) Oregon State University Tanguay Lab 120 Hour Post-fertilization zebrafish Assay for Eye Malformation (AID 2283636).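 Note: binary presence or absence of eye malformation scored by brightfield in 120 hpf larvae.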 The essentials: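 5D wild-type embryos, pronase-dechorionated at 4 hpf; static exposure 6–120 hpf, 28C, dark; DMSO 0.64% final; 5uM trimethyltin chloride positive control. Binary eye-defect scoring at 120 hpf; dead embryos not scored.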

Consider `OC(c1ccc(Cl)cc1)(c1ccc(Cl)cc1)C(Cl)(Cl)Cl`, for which the AC50 in experiment [1] was 82.1 µM (active); in experiment [2], 74.3 µM (active); in [3] it was 77.9 µM (active); in experiment [5], 38.8 µM (active); in [6], 49.6 µM (active); in experiment [7], 86.7 µM (active). In addition, in experiment [8], the AC50 was 89.8 µM (active). In addition, the outcome in experiment [4], in [9], in experiment [10], in experiment [11], in experiment [12] and in [13] was inactive. Besides, the call in experiment [14] and in [15] was inactive.
As to `CCOC(=O)C(C)OC(=O)c1cc(Oc2ccc(C(F)(F)F)cc2Cl)ccc1[N+](=O)[O-]` (configuration not stated), the outcome in experiment [1], in experiment [2], in experiment [3], in [4], in experiment [5] and in experiment [6] was inactive. The compound was classed as inactive in experiment [7], in experiment [8], in experiment [16], in experiment [9], in [10] and in experiment [17]. The result in [18], in experiment [19], in [13], in experiment [14] and in [15] was inactive.
As to `CC1(C)C(C(=O)OC(C#N)c2cccc(Oc3ccccc3)c2)C1(C)C` (configuration not stated), the compound was classed as inactive in [1], in experiment [2], in experiment [3], in experiment [4], in [5] and in experiment [6]. Further, the compound was called inactive in experiment [7], in experiment [8], in experiment [9], in experiment [10], in experiment [17] and in experiment [18]. Besides, the compound was called inactive in [19], in experiment [11], in experiment [12], in experiment [13], in [14] and in experiment [15].
`Cn1c(-c2ccccc2)cc(-c2ccccc2)[n+]1C`: the compound was classed as inactive in experiment [1], in experiment [3], in experiment [4], in experiment [5], in experiment [6] and in experiment [7]. The result in [8], in [16], in experiment [9], in experiment [10], in [17] and in [18] was inactive. In addition, the call in [19], in [11], in experiment [12], in experiment [13], in [14] and in experiment [15] was inactive. Further, the AC50 in experiment [2] was 66.1 µM (active); in experiment [4] it was 24.2 µM (active).
For `Cc1ccc(N=CN(C)C=Nc2ccc(C)cc2C)c(C)c1`, the call in [1], in experiment [2], in experiment [3], in experiment [4], in experiment [5] and in [6] was inactive. Besides, the result in experiment [7], in experiment [8], in experiment [9], in experiment [10], in experiment [17] and in experiment [18] was inactive. The compound was called inactive in [19], in experiment [11], in experiment [13], in experiment [14] and in experiment [15].
As to `CCCCC(C#N)(Cn1cncn1)c1ccc(Cl)cc1` (configuration not stated), the result in experiment [1], in [2], in [3], in experiment [4], in experiment [5] and in experiment [6] was inactive. The compound was classed as inactive in [7], in [8], in experiment [9], in experiment [10], in experiment [13] and in experiment [15]. Moreover, the half-maximal activity concentration (AC50) in experiment [17] is 37.7 µM (active); in experiment [18], 56 µM (active); in experiment [19], 49.4 µM (active); in [11], 48.6 µM (active); in [12], 48 µM (active); in experiment [14], 46.8 µM (active).
For the compound `CC(C)N1C(=O)N(c2ccccc2)CSC1=NC(C)(C)C`, the outcome in experiment [1], in experiment [4], in experiment [5], in experiment [6], in experiment [8] and in experiment [10] was inactive. The outcome in experiment [17], in [18], in experiment [19], in experiment [11], in [12] and in experiment [13] was inactive. For the same compound, the call in [14] was inactive. Further, the AC50 in experiment [2] is 84.1 µM (active); in experiment [3] it was 84.6 µM (active); in [7] it was 71.3 µM (active); in experiment [9], 87.2 µM (active).
